Test results reported in PubChem BioAssay.
The source made the active and inactive calls. Unless noted, how the calls were made is not given here.

Assays:
[1] = test system: Wnt5a (protein binding on small-molecule microarray); assay: small molecules binding Wnt5a protein – biophysical, small-molecule microarray, 635/667 nm fluorescence, primary screen (AID 1142); conditions: 635 nm fluorescence, higher = more signal;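 further: fluorescence read at 667 nm with signal to noise per printed feature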
[2] = ATP-based viability of Huh7 replicon cells – cell-based, CellTiter-Glo luminescence, basal, 48 h, cytotoxicity control for HCV replication inhibitor project, primary screen (AID 1143); conditions: higher = more signal, called active from +8 up or from −8 down;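 further: Huh7 hepatoma cells carrying a hepatitis C replication reporter with no stimulus; test concentration not given here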
[3] = Pseudomonas biofilm growth suppression – PAO1 strain, BacTiter-Glo luminescence, LB-PBS, primary screen (AID 1144); conditions: P. aeruginosa PAO1 biofilm, 12 h, higher = more signal
[4] = basal CRE-LacZ reporter activity in PC12 – cell-based, unstimulated, primary screen (AID 1145); conditions: no forskolin, luminescence, 4.5 h, higher = more signal, called active from +8 up or from −8 down
[5] = forskolin-driven CRE-LacZ activity in PC12 – cell-based, CRE-LacZ reporter, forskolin-stimulated, primary screen (AID 1146); conditions: luminescence, 4.5 h, higher = more signal, called active from +8 up or from −8 down;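 further: PC12 cells with 6xCRE LacZ reporter stimulated by forskolin 10 µM; beta-galactosidase reporter signal reflecting CREB driven transcription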
[6] = target: Streptavidin (Streptomyces avidinii) (UniProt P22629); assay: compounds binding control protein streptavidin – biophysical, small-molecule microarray, 635/667 nm fluorescence, artefact control for SMM compound annotation, primary screen (AID 1147); conditions: higher = more signal;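 further: signal reflects streptavidin binding to arrayed compounds as a control protein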
[7] = probe aInhba binding on compound microarray – biochemical, small-molecule microarray, 635/667 nm fluorescence, primary screen (AID 1148); conditions: higher = more signal;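 further: score merges 667nm spot fluorescence with signal-to-noise for antibody binding to printed compounds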
Torsin-1A (Homo sapiens) [8] = target: Torsin-1A (Homo sapiens) (UniProt O14656); assay: TOR1A wild-type binding on microarray – cell lysate, small-molecule microarray, lysate, 635/667 nm, primary screen (AID 1149); conditions: COS7 hTOR1A-WT lysate, 635 nm fluorescence, higher = more signal
Torsin-1A (Homo sapiens) [9] = target: Torsin-1A (Homo sapiens) (UniProt O14656); assay: torsin A mutant lysate binding on microarrays – cell lysate, small-molecule microarray, COS7 lysate, 635/667 nm fluorescence, primary screen (AID 1150); conditions: COS7 hTOR1A mutant lysate, 635 nm fluorescence, higher = more signal;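 further: score pools 667 nm emission and signal to noise measuring lysate protein binding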
[10] = test system: Sonic hedgehog protein (Shh); assay: Sonic hedgehog microarray binding compounds – biochemical, small-molecule microarray, 635/667 nm fluorescence, primary screen (AID 1151); conditions: 635 nm fluorescence, higher = more signal;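 further: Shh protein binding to compounds spotted on small-molecule microarray slides; score combines spot fluorescence intensity with signal-to-noise across triplicate slides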
[11] = optical density shifts of acrAB sulA E. coli – strain DRC41, OD650, 48 h, E. coli filamentation inducer project, primary screen (AID 1152); conditions: higher = more signal, called active from +8 up or from −8 down;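 further: E. coli MC1000 strain DRC41 lacking acrAB efflux pump and sulA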
[12] = probe aLefty1 binding on compound microarray – biochemical, small-molecule microarray, 635/667 nm fluorescence, primary screen (AID 1153); conditions: higher = more signal;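 further: score merges spot fluorescence with signal-to-noise ratio from the scanned slide images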
[13] = plasmodial surface anion channel blockers, osmotic lysis – cell-based, P. falciparum Indochina, OD700, 1 h, primary screen (AID 1154); conditions: P. falciparum Indochina infected RBC osmotic lysis, higher = more signal, called active from +8 up or from −8 down
[14] = plasmodial surface anion channel blockers, osmotic lysis – cell-based, P. falciparum Indochina, OD700, 2 h, primary screen (AID 1155);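 further: lysis reports solute entry through the parasite surface anion channel PSAC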; conditions: P. falciparum Indochina infected erythrocytes, higher = more signal, called active from +8 up or from −8 down
[15] = changes in parasitized red cell lysis, either direction – P. falciparum Indochina, OD700, 3 h, PSAC antagonist project, primary screen (AID 1156); conditions: P. falciparum-infected erythrocytes, osmotic lysis, higher = more signal, called active from +8 up or from −8 down
[16] = plasmodial surface anion channel blockers, osmotic lysis – cell-based, P. falciparum Indochina, OD700, 18 h, primary screen (AID 1157); conditions: P. falciparum Indochina infected erythrocytes, osmotic lysis OD700, 18 h; higher = more signal, called active from +8 up or from −8 down
[17] = S6 kinase pathway phospho-S6 level changes – cell-based, A549, cytoblot, luminescence, serum-stimulated, primary screen (AID 1158); conditions: 5 h, higher = more signal;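 further: serum-stimulated A549 lung adenocarcinoma cells; signal is phosphorylated S6 detected by cytoblot immunostaining with HRP secondary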
[18] = target: NADPH oxidase 2 (Homo sapiens) (UniProt P04839); assay: compounds shifting NOX2 Amplex Red fluorescence – cell-based, HEK293-NOX2, PMA-stimulated, NOX inhibitor project, primary screen (AID 1159); conditions: 45 min, higher = more signal, called active from +8 up or from −8 down; further: test concentration not given here
[19] = target: NADPH oxidase 4 (Homo sapiens) (UniProt Q9NPH5); assay: compounds shifting NOX4 Amplex Red fluorescence – cell-based, HEK293-NOX4, tetracycline-induced, NOX inhibitor project, primary screen (AID 1160); conditions: HEK293-NOX4, Amplex Red H2O2 fluorescence, 45 min; higher = more signal, called active from +8 up or from −8 down
[20] = target: NADPH oxidase 5 (Homo sapiens) (UniProt Q96PH1); assay: compounds shifting NOX5 Amplex Red fluorescence – cell-based, HEK293-NOX5, NOX inhibitor project, primary screen (AID 1161); conditions: HEK293-NOX5, ionomycin, 45 min, higher = more signal
Chain of NADPH oxidase 5 (Homo sapiens) (Q96PH1 whole entry, looked up): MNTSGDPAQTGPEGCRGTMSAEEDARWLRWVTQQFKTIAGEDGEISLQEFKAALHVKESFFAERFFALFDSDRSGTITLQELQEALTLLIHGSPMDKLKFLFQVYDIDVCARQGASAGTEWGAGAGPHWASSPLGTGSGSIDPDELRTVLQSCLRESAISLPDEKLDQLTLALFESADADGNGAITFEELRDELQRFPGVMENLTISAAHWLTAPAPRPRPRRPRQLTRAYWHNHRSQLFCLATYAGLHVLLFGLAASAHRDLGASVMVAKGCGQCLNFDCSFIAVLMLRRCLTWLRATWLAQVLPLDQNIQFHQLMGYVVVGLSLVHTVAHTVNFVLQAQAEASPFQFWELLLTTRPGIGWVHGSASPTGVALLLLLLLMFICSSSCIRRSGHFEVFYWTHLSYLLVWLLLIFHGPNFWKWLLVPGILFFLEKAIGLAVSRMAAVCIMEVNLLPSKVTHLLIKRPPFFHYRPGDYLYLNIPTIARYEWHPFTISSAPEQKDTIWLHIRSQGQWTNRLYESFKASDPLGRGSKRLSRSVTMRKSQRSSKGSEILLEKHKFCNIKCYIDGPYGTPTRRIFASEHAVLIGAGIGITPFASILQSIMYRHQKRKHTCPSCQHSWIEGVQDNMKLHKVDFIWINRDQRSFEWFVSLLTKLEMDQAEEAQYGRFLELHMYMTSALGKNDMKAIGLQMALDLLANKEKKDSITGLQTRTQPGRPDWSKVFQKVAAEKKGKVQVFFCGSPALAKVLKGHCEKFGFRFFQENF

Chain of Torsin-1A (Homo sapiens) (O14656 whole entry, looked up): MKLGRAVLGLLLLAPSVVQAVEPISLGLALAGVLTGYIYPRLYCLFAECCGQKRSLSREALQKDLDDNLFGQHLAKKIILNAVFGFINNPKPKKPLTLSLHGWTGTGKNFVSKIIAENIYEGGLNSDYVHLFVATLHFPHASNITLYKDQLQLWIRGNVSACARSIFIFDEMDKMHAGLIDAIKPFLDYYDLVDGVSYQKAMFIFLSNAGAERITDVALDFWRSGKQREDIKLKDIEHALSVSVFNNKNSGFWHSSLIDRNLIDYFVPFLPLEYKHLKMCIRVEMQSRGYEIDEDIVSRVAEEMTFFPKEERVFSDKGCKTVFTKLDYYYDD
Chain of NADPH oxidase 2 (Homo sapiens) (P04839 whole entry, looked up): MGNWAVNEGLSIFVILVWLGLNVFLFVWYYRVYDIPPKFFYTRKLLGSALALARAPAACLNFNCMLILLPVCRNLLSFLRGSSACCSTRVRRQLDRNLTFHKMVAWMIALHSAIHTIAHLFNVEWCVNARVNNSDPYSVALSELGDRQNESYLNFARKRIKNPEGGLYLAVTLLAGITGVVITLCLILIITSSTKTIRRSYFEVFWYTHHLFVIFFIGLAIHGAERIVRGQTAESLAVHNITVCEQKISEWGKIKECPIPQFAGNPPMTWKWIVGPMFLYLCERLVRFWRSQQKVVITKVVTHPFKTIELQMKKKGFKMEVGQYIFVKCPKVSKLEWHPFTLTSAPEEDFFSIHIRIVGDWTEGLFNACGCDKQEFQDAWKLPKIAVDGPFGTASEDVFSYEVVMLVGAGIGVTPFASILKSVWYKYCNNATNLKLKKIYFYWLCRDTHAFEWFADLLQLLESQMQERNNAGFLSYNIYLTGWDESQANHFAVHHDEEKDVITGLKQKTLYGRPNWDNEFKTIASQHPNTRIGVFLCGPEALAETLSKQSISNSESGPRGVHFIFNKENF
Chain of Streptavidin (Streptomyces avidinii) (P22629 whole entry, looked up): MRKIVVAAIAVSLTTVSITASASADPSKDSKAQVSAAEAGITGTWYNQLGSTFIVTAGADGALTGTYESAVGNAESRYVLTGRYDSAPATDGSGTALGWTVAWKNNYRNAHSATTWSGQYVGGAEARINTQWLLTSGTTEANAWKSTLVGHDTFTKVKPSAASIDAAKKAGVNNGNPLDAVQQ
Chain of NADPH oxidase 4 (Homo sapiens) (Q9NPH5 whole entry, looked up): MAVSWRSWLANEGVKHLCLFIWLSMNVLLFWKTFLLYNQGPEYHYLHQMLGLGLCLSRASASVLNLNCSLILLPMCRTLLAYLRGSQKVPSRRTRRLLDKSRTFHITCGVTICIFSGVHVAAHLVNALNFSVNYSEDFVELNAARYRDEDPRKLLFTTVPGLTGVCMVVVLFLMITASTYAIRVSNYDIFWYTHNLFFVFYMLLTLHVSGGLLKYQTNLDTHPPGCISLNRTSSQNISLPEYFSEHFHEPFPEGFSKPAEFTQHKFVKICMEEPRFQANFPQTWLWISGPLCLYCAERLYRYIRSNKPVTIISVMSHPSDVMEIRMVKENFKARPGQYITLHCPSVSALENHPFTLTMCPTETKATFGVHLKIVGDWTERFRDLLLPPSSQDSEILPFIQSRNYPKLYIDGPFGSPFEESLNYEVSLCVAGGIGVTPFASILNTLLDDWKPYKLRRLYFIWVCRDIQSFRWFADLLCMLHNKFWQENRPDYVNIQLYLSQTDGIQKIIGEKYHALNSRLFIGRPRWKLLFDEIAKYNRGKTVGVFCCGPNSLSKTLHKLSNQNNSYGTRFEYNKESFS

| Structure (SMILES) | composite z-score [1] | z-score [2] | z-score [3] | z-score [4] | z-score [5] | composite z-score [6] | composite z-score [7] | composite z-score (Torsin-1A (Homo sapiens) [8]) | composite z-score (Torsin-1A (Homo sapiens) [9]) | composite z-score [10] | z-score [11] | composite z-score [12] | z-score [13] | z-score [14] | z-score [15] | z-score [16] | z-score [17] | z-score [18] | z-score [19] | z-score [20] |
| --- | --- | --- | --- | --- | --- | --- | --- | --- | --- | --- | --- | --- | --- | --- | --- | --- | --- | --- | --- | --- |
| COCCOC(=O)N1C(=O)[C@@]2(c3cc(C#CC4=CCCCC4)ccc31)[C@H](C(N)=O)[C@H]1C(=O)O[C@H](c3ccccc3)[C@H](c3ccccc3)N1[C@@H]2c1ccccc1OCCO | 0.183 | -6.52 (inactive) | -0.413 (inactive) | -0.333 (inactive) | -0.855 (inactive) | 0.483 | 0.147 | 0.38 | 1.41 | 1.08 | -0.172 (inactive) | 0.199 | 3.63 (inactive) | 2.55 (inactive) | 0.629 (inactive) | 2.15 (inactive) | -0.332 | 2.16 (inactive) | 0.932 (inactive) | 1.42 |
| CCOC(=O)C[C@H]1[C@H](OC(=O)Cc2ccc3c(c2)OCO3)[C@@H](NC(=O)CC(C)C)c2cc(OCCCO)ccc2N1C(=O)Cc1ccc(OC)cc1 | -0.199 | -1.04 (inactive) | 0.29 (inactive) | 0.0918 (inactive) | -0.513 (inactive) | -0.0258 | -0.0471 | 0.288 | -0.115 | -0.113 | 2.26 (inactive) | -0.145 | 6.25 (inactive) | -0.537 (inactive) | -1.07 (inactive) | -1.3 (inactive) | 1.72 | 0.163 (inactive) | 0.781 (inactive) | 1.15 |
| CCCCC(=C=CC[C@@H](O)c1ccccc1OCCO)C[C@@H](O)COCc1ccccc1 | -0.027 | -2.16 (inactive) | -0.631 (inactive) | 17.1 (active) | -0.749 (inactive) | -0.385 | 0.257 | -0.745 | -0.592 | 0.697 | 1.47 (inactive) | 0.117 | 17.5 (active) | 1.74 (inactive) | -0.255 (inactive) | -0.385 (inactive) | 1.51 | -0.123 (inactive) | -0.101 (inactive) | -2.04 |
| COC(=O)c1c(CC[C@@H](CO)NC(=O)N2CCC[C@H]2Cn2cc(Cc3ccccc3)nn2)oc(C(C)=O)c1C(=O)OC | -0.0725 | -0.393 (inactive) | 0.726 (inactive) | -0.244 (inactive) | -0.152 (inactive) | -0.114 | -0.0736 | -0.0521 | 0.398 | 1.84 | -0.195 (inactive) | -0.177 | 0.133 (inactive) | 0.258 (inactive) | 0.876 (inactive) | -0.033 (inactive) | 0.567 | -1.79 (inactive) | -0.894 (inactive) | -1.85 |
| COc1ccc([Si](C)(C)[C@@H]2[C@@H](CCn3cc([C@H](O)c4ccccc4)nn3)O[C@]3(C(=O)N(Cc4ccc(N5CCC5=O)cc4)c4ccccc43)[C@H]2C)cc1 | 0.512 | -2.65 (inactive) | -1.38 (inactive) | 1.03 (inactive) | 0.355 (inactive) | -0.105 | -0.184 | 2.13 | 0.269 | 2.02 | 0.893 (inactive) | -0.696 | 18.8 (active) | 4.31 (inactive) | 1.66 (inactive) | 1.19 (inactive) | 0.759 | 0.193 (inactive) | 1.08 (inactive) | 1.7 |
| Cc1ccccc1C(O)C1C=CC2C(=O)N(C)C(=O)C2N1N(c1ccccc1)c1ccccc1 (stereo not given) | 0.613 | -0.0897 (inactive) | -0.588 (inactive) | -0.136 (inactive) | -0.0376 (inactive) | 0.115 | 1.15 | -0.0241 | 0.0289 | 0.188 | -0.402 (inactive) | 0.998 | 3.21 (inactive) | 1.71 (inactive) | 0.625 (inactive) | 1.25 (inactive) | -0.877 | 0.888 (inactive) | 0.0569 (inactive) | -0.125 |
| COC(=O)c1c(CC[C@@H](CO)NC(=O)N[C@H](Cn2cc(C3(O)CCCCC3)nn2)C(C)C)oc(C(C)=O)c1C(=O)OC | 0.359 | -2.81 (inactive) | -0.875 (inactive) | 1.34 (inactive) | -1.13 (inactive) | 1.31 | -0.0523 | 0.881 | 0.756 | 1.59 | 1.51 (inactive) | 0.102 | 1.45 (inactive) | -0.141 (inactive) | 1.02 (inactive) | -0.152 (inactive) | 2.22 | -3.25 (inactive) | -0.839 (inactive) | 0.655 |
| CC(C)C(=C=CC[C@H](O)c1cccc(OCCO)c1)C[C@H](O)c1cc(Cl)cc(Cl)c1O | 0.255 | -0.254 (inactive) | -1.02 (inactive) | 5.53 (inactive) | 0.813 (inactive) | 0.092 | -0.116 | 0.605 | -0.356 | 1.95 | 0.321 (inactive) | 0.0999 | 14.5 (active) | 2.25 (inactive) | 0.667 (inactive) | 0.847 (inactive) | 1.53 | -1.01 (inactive) | -0.881 (inactive) | -1.83 |
